# The list is not random: actives were taken first. Their share in the collection is about 1%.
# Hsp70 activator = Hsp70 transcriptional activation, primary screen; HeLa Hsp70 promoter luciferase reporter, luminescence; scaled: vehicle 0, proteasome-inhibitor control 100%; activation, % at 10 µM; 200,000 compounds, 0.04% hits;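 active = activation above the mean across all tested compounds plus 3 SD, cutoff set per campaign, cut at about 5.5% in these data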;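 note: 100% = MG132 at 30 µM as the positive control and 0% = DMSO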
# S1P4 antag = human S1P4 receptor antagonism. O95977. S1P4-expressing cells, antagonist mode, reporter read-out. inhibition, % at 4.98 µM. 220,000 compounds, 0.26% hits. AID 1510; in the data active = inhibition above about 29%;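 note: 0% = wells stimulated with agonist and 100% = vehicle wells without agonist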
# Target sequence (O95977 whole entry, looked up): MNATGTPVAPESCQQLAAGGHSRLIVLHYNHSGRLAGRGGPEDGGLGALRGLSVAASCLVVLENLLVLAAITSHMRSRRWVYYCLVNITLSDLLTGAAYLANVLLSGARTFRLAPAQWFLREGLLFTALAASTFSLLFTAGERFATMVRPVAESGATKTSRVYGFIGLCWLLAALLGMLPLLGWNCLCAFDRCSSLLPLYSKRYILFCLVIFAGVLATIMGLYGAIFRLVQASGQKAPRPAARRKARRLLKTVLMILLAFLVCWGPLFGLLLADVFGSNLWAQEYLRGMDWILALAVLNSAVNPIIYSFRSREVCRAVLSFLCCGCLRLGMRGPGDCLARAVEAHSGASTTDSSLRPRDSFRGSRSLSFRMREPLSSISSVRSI
# S1P4 ag = agonists of human S1P4 receptor; 220,000 compounds, 0.35% hits; S1P4-expressing cell line, agonist reporter assay; O95977; activation, % at 4.98 µM; in the data active = activation above about 11%;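 note: 0% = DMSO vehicle and 100% = reference agonist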
# zVAD death inh = L929 zVAD cell death inhibition; L929 zVAD necroptosis rescue, ATP luminescence, 24 h; with zVAD 60 µM; viability rescue, % at 10 µM; 220,000 compounds, 0.38% hits; AID 1377;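 active = activation, scaled between plate controls, above about 75%, limit read from the data; inactive = activation under that limit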;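 note: 0% = zVAD with DMSO and 100% = DMSO alone without zVAD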
# TNF necrop inh = TNF-alpha cell death inhibition in Jurkat FADD-/- cells. 220,000 compounds, 0.068% hits. activation (protection from cell death), % at 10 µM. Jurkat FADD-/- TNF necroptosis rescue, ATP luminescence, 24 h; 0 = TNF only, 100 = no-TNF cells;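 active = activation, meaning protection from cell death, of at least 50% relative to plate controls; inactive = activation below 50%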;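 note: necroptosis triggered by 40 ng/mL TNF-alpha added together with compound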
# HSV augment = increases HSV replication in cells; HSV replication augmentation in cells, fold increase; maximum fold increase; 220,000 compounds, 0.005% hits; AID 1956; in the data active = maximum fold increase above about 1.5; tested in PC3 cells
# S1P4 antag cf = confirmation of human S1P4 receptor antagonists; shares compounds with S1P4 antag; S1P4-expressing cell line, antagonist mode, reporter read-out; inhibition, % at 4.98 µM; 520 compounds, 71% hits; in the data active = inhibition above about 30%
# S1P1 antag = blocks human S1P1, counter-screen for S1P4 antagonists; shares compounds with S1P4 antag; cell-based S1P1 antagonist counterscreen, inhibition; inhibition, % at 4.98 µM; 520 compounds, 37% hits; AID 1564; in the data active = inhibition above about 40%;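 note: receptor stimulated with S1P near its EC80; 0% = agonist stimulated wells and 100% = vehicle only wells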
# Active calls of the source: *; i = inactive; nt = no result shown.
SMILES,Hsp70 activator,S1P4 antag,S1P4 ag,zVAD death inh,TNF necrop inh,HSV augment,S1P4 antag cf,S1P1 antag
CCN(CC)C(=O)CN(c1cccc(C(F)(F)F)c1)S(C)(=O)=O,0,-17,-2,0,1,i,nt,nt
O=[N+]([O-])c1cc(Cl)cc(/C=N/Nc2nc3ccccc3s2)c1O,0,-15,-1,11,-1,i,nt,nt
CC1CC(C)(C)Nc2ccc(N=O)cc21 (stereo not drawn),0,37*,-1,62,-12,i,50*,16
O=C(Nc1nc2ccccc2s1)c1cc(-c2ccco2)nc2ccccc12,0,-4,1,1,2,i,nt,nt
COc1ccc(/C=c2/sc3n(c2=O)C(c2ccccc2OC)C2=C(N=3)c3ccccc3CC2)cc1O (stereo not drawn),0,33*,-4,1,-17,i,78*,70*
COc1ccc(C(=O)N2CC3(CC(c4ccc(Cl)cc4)=NO3)C[C@H]2C(=O)NCC(N)=O)cc1 (stereo partly drawn),0,5,1,0,-3,i,nt,nt
O=C(Nc1ccc(N2CCCC2)c(Cl)c1)c1ccco1,0,-18,-1,8,-1,i,nt,nt
CCN(CC)c1ccc(/C=N/Nc2nc3ccccc3[nH]2)cc1,4,37*,0,50,8,i,110*,81*
CN(C)c1ccc(/C=N/NC(=O)CNC(=O)c2ccco2)cc1,0,-3,1,0,-1,i,nt,nt
COc1ccc(NC(=O)C2CC(=O)NC(Nc3cccc(C)c3)=N2)cc1 (stereo not drawn),0,2,-2,0,0,i,nt,nt
COC(CNC(=O)c1ccc2c(c1)ncn2-c1ccc(F)cc1F)OC,0,-3,1,13,2,i,nt,nt
O=C1CCc2ccccc2N1,nt,-19,0,0,1,i,nt,nt
COc1ccc(NC(=O)Cc2ccc(Cl)c(Cl)c2)cn1,0,-14,2,3,5,i,nt,nt
COc1cc(NC2CCCCC2O)c2nc(-c3ccc(Cl)cc3)ccc2c1 (stereo not drawn),nt,30*,0,18,6,i,65*,62*
Cc1ccc(OCC(=O)O/N=C(\N)Cc2ccc([N+](=O)[O-])cc2)cc1C,nt,-7,-1,0,0,i,nt,nt
COc1ccc(CC2(C)OC(c3ccccc3)=NN2C(C)=O)cc1 (stereo not drawn),0,-11,-1,0,1,i,nt,nt
Nc1cccc2c1C(=O)N(C(=O)c1ccc(Cl)c(S(=O)(=O)N3CCCCCC3)c1)C2=O,0,32*,3,-1,-1,i,33*,0
Cc1cc(C(=O)NC(C)C2CCCO2)no1 (stereo not drawn),0,-28,0,0,1,i,nt,nt
Cc1ccnc(NC(=O)C2COc3ccccc3O2)c1 (stereo not drawn),0,-12,0,1,16,i,nt,nt
Cc1ccsc1/C=N/Nc1ncnc2nc[nH]c12,1,9,0,64,-7,i,nt,nt
O=[N+]([O-])c1cc(S(=O)(=O)C(F)(F)F)ccc1Sc1nc2ccccc2[nH]1,0,33*,-1,8,-12,i,110*,1
CC(C)C(C(=O)Nc1ccc2c(c1)OCCOCCOCCOCCO2)N1C(=O)c2ccccc2C1=O (stereo not drawn),0,2,-1,2,0,i,nt,nt
CCN1/C(=C/c2ccc3cc(C)ccc3[n+]2CC)Sc2ccccc21,1,-34,-2,9,-12,nt,nt,nt
CCOC(=O)COc1ccc2ccccc2c1/C=C/[N+](=O)[O-],1,49*,-1,0,1,i,120*,155*
CCN1C(=O)/C(=C\N(C)C)NC1=S,0,-21,0,0,2,i,nt,nt
SMILES,Hsp70 activator,S1P4 antag,S1P4 ag,zVAD death inh,TNF necrop inh,HSV augment,S1P4 antag cf,S1P1 antag
COc1ccccc1-c1cc(C(F)(F)F)nc(S(C)(=O)=O)n1,0,68*,-2,0,-23,nt,86*,6
CC(C)(C)c1cc(-c2n[nH]c(=S)n2-c2ccccc2F)n[nH]1,nt,-1,-1,0,1,nt,nt,nt
COc1ccccc1C(=O)C1CCCN(C(=O)CCn2cnnn2)C1 (stereo not drawn),nt,-2,-1,0,1,i,nt,nt
CCCN(CCC)S(=O)(=O)c1ccc(Cl)c([N+](=O)[O-])c1,0,52*,-2,-1,-8,i,100*,21
O=S(=O)(c1ccc(Cl)c(Cl)c1)c1snnc1-c1ccccc1,0,56*,0,0,-23,i,114*,75*
S=C1Cc2ccccc2N1,nt,35*,1,52,-26,i,110*,44*
CCC(Sc1nncn1C)C(=O)Nc1nnc(-c2ccccc2Cl)s1 (stereo not drawn),0,33*,-1,0,-1,i,28,5
CC1(C)CSC(=NCc2ccccc2)N1C(=O)c1cccc([N+](=O)[O-])c1,0,-10,0,1,-4,i,nt,nt
C/C(=N\NC(=O)c1cccc(N/N=C(\C)c2ccc([N+](=O)[O-])cc2)c1)c1ccc([N+](=O)[O-])cc1,nt,-12,-1,-1,-2,i,nt,nt
Cc1ccc(-n2c(C)cc(C(=O)CN3CCCCC3)c2C)cc1,0,-12,1,1,-3,i,nt,nt
Cn1c(-c2c(N)n(CCCc3ccccc3)c3nc4ccccc4nc23)nc2ccccc21,0,37*,1,1,0,i,83*,106*
O=C(/C=C/c1cc(Br)ccc1O)c1ccco1,nt,55*,0,33,-20,i,103*,56*
CN(C)c1ccc(/C=C(/C(=O)c2ccc(Cl)cc2Cl)n2cncn2)cc1,0,3,-2,0,-4,nt,nt,nt
O=C(Nc1ccccc1)c1nnsc1S(=O)c1ccc(Cl)cc1 (stereo not drawn),0,49*,-3,27,-25,i,111*,6
CC1(C)CC(=O)C(=Cc2cn(-c3ccccc3)nc2-c2ccc(Cl)cc2)C(=O)C1,0,-15,-1,0,-14,i,nt,nt
COc1ccc(C(CC(=O)O)NC(=O)COc2ccccc2)cc1OC (stereo not drawn),0,4,2,0,-2,i,nt,nt
Cc1ccc(C)c(C(=O)Cn2ncc(Cl)c(Cl)c2=O)c1,0,67*,0,54,-14,i,116*,59*
Cc1cccc(N=C2NC(=O)/C(=C/c3cccn3C)S2)c1C,nt,36*,1,0,-2,nt,16,14
O=C1/C(=C/Nc2ccc3c(c2)OCO3)CCc2ccccc21,0,31*,0,0,-9,i,21,74*
CCc1ccccc1NC(=O)CN(C)C(=O)Cn1ncc(Cl)c(Cl)c1=O,0,38*,2,54,-15,i,107*,57*

# Screening data from PubChem.
